Structures are written as SMILES. About 83,000 compounds went through this panel and 20% of them were active in at least one assay; those are over-represented in the sample as a whole.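 Treatment: one concentration, 48 hours, 96-well format. Scoring: percent growth, with anything below 10 considered active.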 Activity calls are given as the source filed them.

Results on 40 molecules are retold here after PubChem BioAssay (NCI).

The test deals with HL-60(TB) leukemia. Briefly: NCI-60 one-dose screen, 48 h (100 = growth as untreated, 0 = no growth, -100 = all killed). Conditions: 10 µM unless noted.
As for `C/C=C/[C@@H]1C=C[C@@H]2C[C@H](C)CC[C@H]2[C@]1(C)/C(O)=C1/C(=O)[C@H](CO)N(C)C1=O`, the growth is 62.7% (inactive).
The result for `Cc1ccc(S(=O)(=O)NCCNc2nc(Nc3ccc(N4CCN(C)CC4)cc3)nc3ccsc23)cc1` reads 86.4% (inactive); that for `O=c1c2ccccc2nc(COc2ccccc2)n1/N=C/C=C/c1ccccc1`, 107% (inactive).
Under `N#Cc1c(-c2ccc(Cl)cc2)nc(SCc2ccccc2)nc1N1CCNCC1` stands 1.3% (active); under `COc1cc(/C=C2\C(=O)Nc3ccccc32)ccc1OCc1ccc(Cl)cc1`, 113% (inactive); under `COc1ccc(C(=NNS(=O)(=O)c2ccc(C)cc2)c2ccccc2)cc1OC`, 96.9% (inactive).
The result for `C/C(=N\O)[C@H]1C[C@]23CC[C@]4(C)[C@H](CC[C@@H]5[C@@]6(C)CC/C(=N/O)C(C)(C)[C@@H]6CC[C@]54C)[C@H]2[C@H](C)C1(C)OC3` reads 121% (inactive); that for `Cc1ccc(OCc2occc2C(=O)N2CCOCC2)cc1`, 107% (inactive); that for `COc1ccc([C@@H]2c3[nH]c4ccccc4c3CC3C(=O)N(C4CCN(Cc5c(F)cccc5F)CC4)CC(=O)N32)c(OC)c1` (stereo not given in full), 39.6% [5.26 µM] (inactive).
Regarding `Cc1ccc(-c2nc(C(Cl)Cl)nc3cc(-c4ccccc4)nn23)cc1`, the growth is -12% (active).
For `C#C[C@]1(O)CC[C@H]2[C@@H]3CC=C4c5sc(-c6cccc(F)c6)nc5CC[C@]4(C)[C@H]3CC[C@@]21C`, the growth is 79.6% (inactive).
As for `O=C(/C=C/c1cn(-c2ccccc2)nc1-c1ccc(Cl)cc1)c1cc2ccccc2oc1=O`, the growth was 85.6% (inactive).
Under `Cc1cc(C)n(C(=O)c2sc(=S)n(-c3ccccc3)c2N=Nc2c(N)n[nH]c2N)n1` stands 110% (inactive).
Under `COc1ccc(NC2=C(Cl)C(=O)C(C)=C(C)C2=O)cc1OC` stands 88.4% (inactive); under `O=C(NCCN1CCCC1)c1ccc(-c2nc3ccc4[nH]ncc4c3c3c2CCCC3)cc1`, -49.8% (active).
Under `Cc1ccc2c(n1)C(=O)C(Cl)=C(Nc1ccccc1C(=O)OC(C)(C)C)C2=O` stands -32.7% (active); under `Cc1cc2ncc(-c3cc4ccccc4c(N4CCN(C)CC4)n3)nc2cc1C`, -31.9% (active).
For the molecule `COc1ccc(/C=C/C(=O)c2nnn(-c3ccc(C(=O)O)cc3)c2C)cc1OC`, the growth was 83.2% (inactive).
Under `Cn1cc(-c2nc(N)nnc2-c2c[nH]c3ccc(Br)cc23)c2cc(Br)ccc21` stands 3.35% (active); under `COc1cc(-c2nc(-c3ccccc3)[nH]c2-c2ccnc(NCCCNS(=O)(=O)c3ccc(C)cc3)n2)ccc1F`, 93.4% (inactive); under `CC(C)[C@H]1c2[nH]c3ccccc3c2C[C@H]2C(=O)N(CCCCCCC(=O)NO)CC(=O)N12`, 96.1% (inactive).
The result for `CC(C)C[C@H]1C(=O)O[C@H](C(C)C)C(=O)N(C)[C@@H](C(C)C)C(=O)O[C@H](C(C)C)C(=O)N(C)[C@@H](C(C)C)C(=O)O[C@H](C(C)C)C(=O)N1C` reads -51.3% (active).
Regarding `Nc1nc(-c2cccc([N+](=O)[O-])c2)c(N=Nc2ccc(Br)cc2)s1`, the growth is 100% (inactive).
Under `CCOC(=O)c1csc(NC(=O)CSc2nc3sc4c(c3c(=O)n2-c2ccc(Cl)cc2)CCCC4)n1` stands 92.1% (inactive); under `C#Cc1nc(C2=C(C)C(=O)/C(=N/OC(C)=O)C2)cs1`, 20.4% (inactive); under `CCN1C(=O)N(CC)C2SC(N/N=C/c3ccccc3F)=NC21` (stereo not given), 0.098% (active).
Consider `C/C(CC1(O)C(=O)Nc2ccccc21)=N\O` (stereo not given), for which the growth is 97% (inactive).
The result for `O=C1CCC(N2C(=O)c3ccc(NS(=O)(=O)c4ccccc4OC(F)(F)F)cc3C2=O)C(=O)N1` (stereo not given) reads -20.1% (active).
The result for `Cc1ccc(C(=O)Nc2ccc(CNCCN3CCNCC3)c(C(F)(F)F)c2)cc1C#Cc1cnc2cccnn12` reads -54.7% (active).
Under `CCNC(=O)N1CCc2cc(OC)c(OCCc3ccc(OC)nc3)cc2C1c1ccc(OC)cc1C` (stereo not given) stands 11.5% (inactive); under `O=C1c2c(c3c4cccnc4[nH]c3c3ccc4ccccc4c23)C(=O)N1CCO`, 97.1% (inactive).
With `N#Cc1nc(-c2ccccc2)oc1S(N)(=O)=O`, the growth was 27.1% (inactive).
Under `Cc1ccc(C(=O)Nc2ccc(CNCCN3CCOCC3)c(C(F)(F)F)c2)cc1C#Cc1cnc2cccnn12` stands -21.3% (active).
Under `Fc1ccc(-c2cc3nc(C(Cl)Cl)nc(-c4cccs4)n3n2)cc1` stands -2% (active); under `COc1ccc([C@H]2c3[nH]c4ccccc4c3C[C@@H]3C(=O)N(C4CCN(Cc5ccccc5)CC4)CC(=O)N23)c(OC)c1`, 50.7% (inactive).
Consider `N#Cc1nc(-c2ccccc2)oc1S(=O)(=O)N1CCCCC1`, for which the growth is 10.5% (inactive).
Under `CCNC(=O)N1CCc2cc(OC)c(OCCc3ccc(OC)c(N)c3)cc2C1c1ccc(C)cc1C` (stereo not given) stands 16.5% (inactive); under `NS(=O)(=O)c1ccc(-n2cc(CN3CCCCC3)nn2)cc1`, 101% (inactive); under `CS(=O)(=O)c1ccc(/C(=N/N=C(N)N)c2ccc(F)cc2)cc1`, 97.8% (inactive).
Under `N#Cc1c(-c2ccc(F)cc2)cc(-c2c[nH]c3ccccc23)nc1-c1c[nH]c2ccccc12` stands 98.9% (inactive).
